Where “and” joins values, the source holds several entries; their conditions need not be identical. Identical values can stand only once. Results filed as inconclusive are left out. Where a call stands in place of a potency, no number is given. A number with no mark means an inactive call. Calls of active or inactive are those of the source. Calls follow the shape of the dose curve; as a rule, active = well fitted curve in the direction sought with a large enough effect; inconclusive = small, poorly fitted or top-dose-only effect, or another doubt; inactive = no such curve, though single readings can be large; an effect the other way counts as inactive or inconclusive.
Assays:
[1] = target: Cytochrome P450 3A7 (Homo sapiens) (UniProt P24462); assay: Cytochrome P450 family 3 subfamily A member 7 (CYP3A7) small molecule antagonists: luciferase biochemical qHTS assay (AID 1963596); also: nearly all actives have a fitted effect of over 40% in size
Summary of the method: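 Recombinant CYP3A7 P450-Glo luminescent assay: enzyme-proluciferin substrate mix preincubated with compound 10 min at room temperature, reaction started with NADPH regeneration system for 1 h. Luciferin detected by luminescence; ketoconazole as positive control.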

[2] = Viability qHTS for spleen associated tyrosine kinase inhibitor (SYKi) naive MV4-11 cells (AID 1963823); also: nearly all actives have a fitted effect of over 40% in size; also: potency is read from the fitted curve at half-maximal effect
Summary of the method: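 CellTiter-Glo luminescence, 10 min room-temperature incubation, gave viability. Cells: naive MV4-11 (500/well), treated 72 hr at 37 C, 5% CO2.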

[3] = Viability qHTS for spleen associated tyrosine kinase inhibitor (SYKi) drug resistant MV4-11 cells (AID 1963824); also: nearly all actives have a fitted effect of over 35% in size; also: potency is read from the fitted curve at half-maximal effect
Summary of the method: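 CellTiter-Glo luminescence, read 10 min after reagent addition, reports viability after a 72 hr compound exposure. Cells are an MV4-11 line made resistant to SYK inhibition, seeded at 500 per well onto compound-containing plates.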

[4] = Cellular viability qHTS for adrenocortical cancer (ACC) cell line SW-13 (AID 1963989); settings: SW-13 ACC cells viability, CellTiter-Glo, 48 h; activity (max response): hits give low values;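 also: cells grown in serum-free medium with ITS supplement; nearly all actives have a fitted effect of over 65% in size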
Summary of the method: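 Compound titrations (up to 46 uM final, in DMSO) were applied to SW-13 cells for 48 h at 37C/5% CO2. Reading used CellTiter-Glo after 20 min at room temperature; fitted curves yielded IC50 and efficacy.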

[5] = Cellular viability qHTS for adrenocortical cancer (ACC) cell line NCI-H295R (AID 1963990); also: nearly all actives have a fitted effect of over 60% in size; also: potency is read from the fitted curve at half-maximal effect
Summary of the method: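 Readout: CellTiter-Glo luminescence, 20 min RT. Exposure: 48 h, 37C/5% CO2. Cells: NCI-H295R, ITS-DMEM serum-free. Range: up to 46 uM. Analysis: 4PL fit, IC50 plus efficacy.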

Cytochrome P450 3A7 (Homo sapiens), sequence (P24462 whole entry, looked up): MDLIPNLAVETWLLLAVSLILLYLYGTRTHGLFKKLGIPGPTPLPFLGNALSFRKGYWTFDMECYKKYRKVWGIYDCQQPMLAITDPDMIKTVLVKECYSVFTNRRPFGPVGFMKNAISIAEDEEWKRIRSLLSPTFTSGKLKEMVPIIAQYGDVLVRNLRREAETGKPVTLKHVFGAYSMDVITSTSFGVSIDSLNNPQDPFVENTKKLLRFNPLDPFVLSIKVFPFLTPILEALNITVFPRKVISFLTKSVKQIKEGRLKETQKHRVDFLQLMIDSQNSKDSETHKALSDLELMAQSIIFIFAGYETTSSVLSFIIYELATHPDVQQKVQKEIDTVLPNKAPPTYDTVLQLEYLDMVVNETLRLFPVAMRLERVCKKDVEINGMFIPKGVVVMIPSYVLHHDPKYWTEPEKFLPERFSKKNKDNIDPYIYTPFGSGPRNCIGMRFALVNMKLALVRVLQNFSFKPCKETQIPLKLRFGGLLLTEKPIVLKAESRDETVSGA

With `O=C1OC(OC(=O)c2cccnc2Nc2cccc(C(F)(F)F)c2)c2ccccc21` (configuration not stated) the Potency [1] was “inactive”, the Potency [2] was “inactive” and the Potency [3] was “inactive”. For the same compound, the activity (max response) [4] was 6.27% and the Potency [5] was “inactive”.

In the case of `O=C(O)c1cc(-c2ccccc2)nc2ccccc12`, the Potency [1] is reported as “inactive”, the Potency [2] is reported as “inactive” and the Potency [3] is reported as “inactive”. For the same compound, the activity (max response) [4] was 10.7% and the Potency [5] was “inactive”.

With `CCC1(c2ccccc2)C(=O)NCNC1=O` the Potency [1] was “inactive”, the Potency [2] was “inactive” and the Potency [3] was “inactive”. For the same compound, the activity (max response) [4] was 8.13% and -10.5% and the Potency [5] was “inactive”.

In the case of `CCOC(=O)[C@H](CCc1ccccc1)N[C@@H](C)C(=O)N1CCC[C@H]1C(=O)O`, the Potency [1] is reported as “inactive”, the Potency [2] is reported as “inactive” and the Potency [3] is reported as “inactive”. The activity (max response) [4] was 11.5% and -12% and the Potency [5] was “inactive”.

For `CC(C)CCCC(C)NCCC(C)C` (configuration not stated), the Potency [1] was “inactive”, the Potency [2] was “inactive” and the Potency [3] was “inactive”. For the same compound, the activity (max response) [4] was -7.26% and the Potency [5] was “inactive”.

In the case of `OC[C@@H](O)[C@@H](O)[C@H](O)[C@H](O)CO`, the Potency [1] is reported as “inactive”, the Potency [2] is reported as “inactive” and the Potency [3] is reported as “inactive”. For the same compound, the activity (max response) [4] was -5.63% and the Potency [5] was “inactive”.

With `O=C(O)c1ccccc1-c1ccc(C(F)(F)F)cc1` the Potency [1] was “inactive”, the Potency [2] was “inactive” and the Potency [3] was “inactive”. The activity (max response) [4] was 8.51% and the Potency [5] was “inactive”.

For `NCCC(O)(P(=O)(O)O)P(=O)(O)O`, the Potency [1] was “inactive”, the Potency [2] was “inactive” and the Potency [3] was “inactive”. For the same compound, the activity (max response) [4] was 6.05% and the Potency [5] was “inactive”.

With `CCn1cc(C(=O)O)c(=O)c2cnc(N3CCNCC3)nc21` the Potency [1] was “inactive”, the Potency [2] was “inactive” and the Potency [3] was 2.99 µM (active). For the same compound, the activity (max response) [4] was 3.41% and the Potency [5] was “inactive”.

For `Cc1ccc(C(=O)c2ccc(CC(=O)O)n2C)cc1`, the Potency [1] was “inactive”, the Potency [2] was “inactive” and the Potency [3] was “inactive”. For the same compound, the activity (max response) [4] was 4.18% and the Potency [5] was “inactive”.

With `CC1(C)S[C@@H]2[C@H](NC(=O)[C@H](N)c3ccccc3)C(=O)N2[C@H]1C(=O)O` the Potency [1] was “inactive”, the Potency [2] was “inactive” and the Potency [3] was “inactive”. For the same compound, the activity (max response) [4] was 9.26% and the Potency [5] was “inactive”.

In the case of `CN(C)[C@@H]1C(=O)C(C(=O)NCN2CCCC2)=C(O)[C@@]2(O)C(=O)C3=C(O)c4c(O)cccc4[C@@](C)(O)C3C[C@@H]12` (some centres not stated), the Potency [1] is reported as “inactive”, the Potency [2] is reported as “inactive” and the Potency [3] is reported as “inactive”. The activity (max response) [4] was -7.75% and the Potency [5] was “inactive”.

For `OC1C(O)C(O)C(O)C(O)C1O` (configuration not stated), the Potency [1] was “inactive”, the Potency [2] was “inactive” and the Potency [3] was “inactive”. For the same compound, the activity (max response) [4] was -3.11% and the Potency [5] was “inactive”.

In the case of `O=C(NCC(O)CO)c1c(I)c(C(=O)NCC(O)CO)c(I)c(N(CCO)C(=O)CO)c1I` (configuration not stated), the Potency [1] is reported as “inactive”, the Potency [2] is reported as “inactive” and the Potency [3] is reported as “inactive”. For the same compound, the activity (max response) [4] was -7.35% and the Potency [5] was “inactive”.

With `CC(=O)N[C@@H](CCC(N)=O)C(=O)O` the Potency [1] was “inactive”, the Potency [2] was “inactive” and the Potency [3] was “inactive”. The activity (max response) [4] was 11.4% and the Potency [5] was “inactive”.

For `Cc1cc(C)cc(NC(=O)Cc2ccc(OC(C)(C)C(=O)O)cc2)c1`, the Potency [1] was “inactive”, the Potency [2] was “inactive” and the Potency [3] was “inactive”. The activity (max response) [4] was 8.53% and the Potency [5] was “inactive”.

With `CCOC(=O)c1ccccc1O` the Potency [1] was “inactive”, the Potency [2] was “inactive” and the Potency [3] was “inactive”. The activity (max response) [4] was -1.17% and the Potency [5] was “inactive”.

For `CN(C)CCOC(C)(c1ccccc1)c1ccccn1` (configuration not stated), the Potency [1] was “inactive”, the Potency [2] was “inactive” and the Potency [3] was “inactive”. The activity (max response) [4] was 14.2% and the Potency [5] was “inactive”.

With `CN(C)CCC(c1ccccc1)c1ccccn1` (configuration not stated) the Potency [1] was “inactive”, the Potency [2] was “inactive” and the Potency [3] was “inactive”. For the same compound, the activity (max response) [4] was 13.1% and the Potency [5] was “inactive”.

With `CC(=O)Nc1ccc(CC(=O)O)cc1` the Potency [1] was “inactive”, the Potency [2] was “inactive” and the Potency [3] was “inactive”. The activity (max response) [4] was 4.33% and the Potency [5] was “inactive”.

For `Cc1ccc(S(=O)(=O)NC(=O)NC2CCCCC2)cc1`, the Potency [1] was “inactive”, the Potency [2] was “inactive” and the Potency [3] was “inactive”. The activity (max response) [4] was 8.41% and the Potency [5] was “inactive”.

In the case of `CN1C(=O)CC(C)(c2ccccc2)C1=O` (configuration not stated), the Potency [1] is reported as “inactive”, the Potency [2] is reported as “inactive” and the Potency [3] is reported as “inactive”. For the same compound, the activity (max response) [4] was -10.7% and the Potency [5] was “inactive”.

With `CC1(C)OC(=O)Nc2ccc(Br)cc21` the Potency [1] was “inactive”, the Potency [2] was “inactive” and the Potency [3] was “inactive”. For the same compound, the activity (max response) [4] was 14.6% and the Potency [5] was “inactive”.

For `COc1ccc2c(c1)c1c3n2CCN(C)C3=NCC1`, the Potency [1] was “inactive”, the Potency [2] was “inactive” and the Potency [3] was “inactive”. The activity (max response) [4] was 0.0191% and the Potency [5] was “inactive”.

With `CC(C)(C)c1ccc(C(O)CCCN2CCC(C(O)(c3ccccc3)c3ccccc3)CC2)cc1` (configuration not stated) the Potency [1] was “inactive”, the Potency [2] was 21.1 µM (active) and the Potency [3] was 11.9 µM (active). For the same compound, the Potency [5] was 4.11 µM (active).

In the case of `CC(C)=CCNc1ncnc2c1ncn2[C@@H]1O[C@H](CO)[C@@H](O)[C@H]1O`, the Potency [1] is reported as “inactive”, the Potency [2] is reported as 0.82 µM (active) and the Potency [3] is reported as 0.58 µM (active). The Potency [5] was 7.31 µM (active).

With `COc1cc2ncnc(Nc3ccc(F)c(Cl)c3)c2cc1NC(=O)/C=C/CN1CCCCC1` the Potency [1] was “inactive”, the Potency [2] was 1.64 µM (active) and the Potency [3] was 1.64 µM (active). For the same compound, the Potency [5] was 4.47 µM (active).

Source: PubChem BioAssay (NCATS)
